The text below walks through data of PubChem BioAssay (NCI).

Some test systems named below: NCI-H23 lung; NCI-H226 lung; NCI-H322M lung; HOP-62 NSCLC; NCI-H460 lung; HOP-92 NSCLC; NCI-H522 lung; A549/ATCC NSCLC; 786-0 renal; COLO 205 colon; DU-145 prostate; K-562 leukemia; MALME-3M melanoma; MDA-MB-231 breast; RXF 393 renal; SF-268 CNS; SF-295 CNS; SF-539 CNS; UACC-257 melanoma; M14 melanoma.
What all share (test): NCI-60 one-dose screen, 48 h (100 = growth as untreated, 0 = no growth, -100 = all killed)
Settings in all cases: 10 µM unless noted

Compounds without any hit were thinned out: in the full panel of roughly 83,000, 20% have a hit.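 The test compound was applied at a single concentration to cells in 96-well plates for 48 hours, and percent growth was recorded.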 Unmarked numbers belong to inactive results. The source made the active and inactive calls. Rule for the calls: active = growth percent below 10; inactive = the rest.

Turning to `Cc1ccc(S(=O)(=O)NCCNc2cc(-c3cn(C(C)(C)C)nc3-c3cccc(O)c3)ccn2)cc1`, the growth is 74.7% in the assay on NCI-H23 lung; 61.8% in the assay with NCI-H226 lung; 82.2% with NCI-H322M lung; 93.3% with HOP-62 NSCLC; 60.8% with NCI-H460 lung; 75.1% in the assay with HOP-92 NSCLC. For the same compound, the growth in the assay with NCI-H522 lung was 68.1%; in the assay on A549/ATCC NSCLC, 70.6%; in the assay with 786-0 renal, 68.5%; in the assay on COLO 205 colon it was 18.1%; with DU-145 prostate it was 88.9%; in the assay with K-562 leukemia, 18.6%. Further, the growth was 61.8% in the assay with MALME-3M melanoma; 76.6% in the assay with MDA-MB-231 breast; 68.2% in the assay on RXF 393 renal; 62% in the assay on SF-268 CNS; 71.6% in the assay on SF-295 CNS; 64.5% in the assay on SF-539 CNS. Further, the growth with UACC-257 melanoma is 79.2%; in the assay on M14 melanoma, 86.9%.

As to `Cc1c(C(=O)/C=C/c2csc3ccccc23)[n+](=O)c2ccccc2n1[O-]`, the growth with NCI-H23 lung was 44.4%; in the assay on NCI-H226 lung, 78.1%; with NCI-H322M lung, 81.8%; in the assay on HOP-62 NSCLC, 98.7%; with NCI-H460 lung, 66.6%; in the assay with HOP-92 NSCLC, 43.9%. Further, the growth was 6.66% (active) in the assay with NCI-H522 lung; 61.7% in the assay on A549/ATCC NSCLC; 88.3% in the assay on 786-0 renal; 73.4% in the assay with COLO 205 colon; -3.03% (active) in the assay with DU-145 prostate; 21.7% with K-562 leukemia. Moreover, the growth was 125% in the assay on MALME-3M melanoma; 64.2% in the assay on MDA-MB-231 breast; 13.1% in the assay with RXF 393 renal; 44% in the assay on SF-268 CNS; 84.6% in the assay with SF-295 CNS; 89.2% in the assay on SF-539 CNS. Moreover, the growth in the assay with UACC-257 melanoma is 81.5%; with M14 melanoma, 62.9%.

For `O=C(O)COc1ccc(-c2cssc2=S)cc1`, the growth in the assay with NCI-H23 lung was 102%; in the assay on NCI-H226 lung it was 99.1%; in the assay on NCI-H322M lung, 104%; in the assay with HOP-62 NSCLC it was 104%; in the assay on NCI-H460 lung it was 113%; in the assay with HOP-92 NSCLC, 111%. In addition, the growth with NCI-H522 lung was 85.6%; with A549/ATCC NSCLC, 97.6%; with 786-0 renal, 101%; in the assay with COLO 205 colon, 109%; in the assay on DU-145 prostate it was 120%; in the assay on K-562 leukemia, 115%. The growth in the assay with MALME-3M melanoma is 97%; with MDA-MB-231 breast it was 110%; in the assay with RXF 393 renal, 107%; in the assay with SF-268 CNS it was 105%; in the assay with SF-295 CNS, 97.3%; in the assay with SF-539 CNS, 96.3%. The values for the growth with UACC-257 melanoma and with M14 melanoma were 94.5% and 105%, respectively.

Consider `COC(=O)c1cc2cc(-c3ccc(OC)cc3)cnc2[nH]1`, for which the growth in the assay with NCI-H23 lung is 36.8%; with NCI-H226 lung it was 45.1%; with NCI-H322M lung it was 50.4%; in the assay on HOP-62 NSCLC, 50.3%; with NCI-H460 lung, 6.52% (active); in the assay with HOP-92 NSCLC, 0.19% (active). Moreover, the growth in the assay on NCI-H522 lung was -52.2% (active); with A549/ATCC NSCLC, 24.9%; in the assay on 786-0 renal, 37.1%; with COLO 205 colon, 0.277% (active); in the assay with DU-145 prostate it was 18.1%; in the assay with K-562 leukemia it was 8.43% (active). Also, the growth with MALME-3M melanoma was 56.3%; in the assay on MDA-MB-231 breast, 57.1%; with RXF 393 renal, -36.4% (active); with SF-268 CNS, 45.5%; in the assay on SF-295 CNS, 0.983% (active); with SF-539 CNS, -27.2% (active). Also, the results for the growth in the assay with UACC-257 melanoma and in the assay on M14 melanoma were 51.3% and 14.3%, respectively.

For the compound `COc1cccc(CC(C)=C(c2ccc(OCCN3CCCCC3)cc2)c2ccc(OCCN3CCCCC3)cc2)c1`, the growth in the assay on NCI-H23 lung was 58%; in the assay on NCI-H226 lung it was 79.8%; in the assay with NCI-H322M lung, 0.584% (active); with HOP-62 NSCLC, 31.1%; with NCI-H460 lung, -73.3% (active); in the assay on HOP-92 NSCLC, -4.48% (active). For the same compound, the growth was -75% (active) in the assay on NCI-H522 lung; 2.38% (active) in the assay with A549/ATCC NSCLC; -83.7% (active) in the assay on 786-0 renal; -81.2% (active) with COLO 205 colon; 17.8% with DU-145 prostate; -37.3% (active) with K-562 leukemia. Moreover, the growth in the assay with MALME-3M melanoma was -88.5% (active); in the assay with MDA-MB-231 breast, -76.8% (active); in the assay on RXF 393 renal, -85.5% (active); in the assay on SF-268 CNS, -18.9% (active); with SF-295 CNS it was -62% (active); with SF-539 CNS, -96.1% (active). Besides, the growth in the assay on UACC-257 melanoma is -69.3% (active); in the assay with M14 melanoma, -64.8% (active).

Take `C=C1CCC2C3(C)COC(c4ccccc4)OC3CCC2(C)C1/C=C/C1=CCOC1=O` (stereo not given): the growth in the assay with NCI-H23 lung was 74.6%; with NCI-H226 lung it was 85.8%; in the assay with NCI-H322M lung it was 64.3%; in the assay on HOP-62 NSCLC it was 113%; with NCI-H460 lung, 93.6%; with HOP-92 NSCLC, 68.4%. Further, the growth with NCI-H522 lung is 63.6%; in the assay with A549/ATCC NSCLC it was 43.5%; in the assay on 786-0 renal it was 94.3%; in the assay with COLO 205 colon, 17.4%; in the assay on DU-145 prostate it was 14.9%; with K-562 leukemia it was 32.4%. The growth with MALME-3M melanoma was 105%; in the assay with MDA-MB-231 breast it was 89.7%; with RXF 393 renal it was -14.6% (active); in the assay with SF-268 CNS it was 73.2%; in the assay on SF-295 CNS, 105%; in the assay on SF-539 CNS, 63.6%. Besides, the growth with UACC-257 melanoma was 65.9%; in the assay on M14 melanoma, 53.4%.

As to `Cn1ccc(Nc2nccc(Oc3ccc(C(=O)Nc4cccc(F)c4)c(Cl)c3)n2)c1`, the growth with NCI-H23 lung is 67.3%; in the assay with NCI-H226 lung, 68%; with NCI-H322M lung, 48.4%; in the assay on HOP-62 NSCLC, 100%; in the assay on NCI-H460 lung, 106%; in the assay on HOP-92 NSCLC, 76.4%. Besides, the growth in the assay with NCI-H522 lung is 43.1%; with A549/ATCC NSCLC it was 97.2%; in the assay on 786-0 renal, 79.8%; in the assay with COLO 205 colon, 105%; in the assay on DU-145 prostate, 47.9%; in the assay on K-562 leukemia, 70.6%. Further, the growth is 94.6% with MALME-3M melanoma; 99% with MDA-MB-231 breast; 105% in the assay on RXF 393 renal; 79.4% with SF-268 CNS; 61.8% in the assay on SF-295 CNS; 84.9% in the assay on SF-539 CNS. Besides, the growth is 79.5% in the assay on UACC-257 melanoma and 96.9% with M14 melanoma.

On to `O=C(C1=Cc2cc3ccccc3n2Cc2cnnn21)c1ccccc1`, for which the growth is 73.6% in the assay on NCI-H23 lung; 78.1% in the assay on NCI-H226 lung; 80.6% in the assay with NCI-H322M lung; 39.2% with HOP-62 NSCLC; 30.9% with NCI-H460 lung; 55.1% in the assay with HOP-92 NSCLC. For the same compound, the growth in the assay with NCI-H522 lung is 9.68% (active); in the assay with A549/ATCC NSCLC it was 58.5%; in the assay on 786-0 renal it was 69.1%; in the assay on COLO 205 colon it was 58.8%; in the assay with DU-145 prostate, 85.6%; in the assay on K-562 leukemia it was 21.4%. Besides, the growth with MALME-3M melanoma was 76.9%; in the assay with MDA-MB-231 breast, 54.3%; in the assay on RXF 393 renal it was 54.6%; in the assay on SF-268 CNS it was 58.8%; with SF-295 CNS, 56.3%; with SF-539 CNS, 57.8%. Besides, the growth was 74.6% in the assay on UACC-257 melanoma and 22.2% in the assay on M14 melanoma.
